This note sets out measurements from PubChem BioAssay (NCI).

Molecules are shown by their SMILES. About 83,000 compounds went through this panel and 20% of them were active in at least one assay; those are over-represented in the sample as a whole.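 Interpretation: 100, growth as untreated; towards 0, rising growth inhibition; 0, no net growth; 0 to -100, cell death. Compounds scoring below 10 were considered active.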 A number with no mark means an inactive call. The source made the active and inactive calls.

Experiment in all cases: NCI-60 one-dose screen, 48 h (100 = growth as untreated, 0 = no growth, -100 = all killed)
Holding throughout (details): 10 µM unless noted

Assay [1] deals with NCI-H23 lung.
The subject of assay [2] is NCI-H226 lung.
In assay [3] the test system is NCI-H322M lung.
In assay [4] the test system is HOP-62 NSCLC.
Assay [5] relates to NCI-H460 lung.
The subject of assay [6] is HOP-92 NSCLC.
Assay [7] has as its system NCI-H522 lung.
The subject of assay [8] is A549/ATCC NSCLC.
For assay [9], the system named is 786-0 renal.
Assay [10] relates to COLO 205 colon.
Assay [11] has as its system DU-145 prostate.
Assay [12] relates to K-562 leukemia.
Assay [13] relates to MALME-3M melanoma.
Assay [14] relates to MDA-MB-231 breast.
In assay [15] the test system is RXF 393 renal.
Assay [16] has as its system SF-268 CNS.
Assay [17] concerns SF-295 CNS.
Assay [18] has as its system SF-539 CNS.
Assay [19] deals with UACC-257 melanoma.
Assay [20] concerns M14 melanoma.

`CC(=O)c1c(Nc2cccc(F)c2)[nH]c2c(Cl)cc(Cl)c(Cl)c2c1=O`: the growth in [1] was 3.83% (active); in [2], -4.3% (active); in assay [3] it was 9.02% (active); in [4], -10.1% (active); in assay [5] it was 3.6% (active); in assay [6] it was -14.2% (active). In addition, the growth in assay [7] was -8.41% (active); in assay [8] it was 4.98% (active); in assay [9], 12.2%; in assay [10], -63.4% (active); in [11] it was 25.2%; in assay [12] it was 7.81% (active). In addition, the growth in [13] was -18.6% (active); in assay [14] it was -3.57% (active); in assay [15] it was 4.14% (active); in assay [16], 19.2%; in [17], -28.4% (active); in assay [18], 4.02% (active). Further, the figures for the growth in assay [19] and in assay [20] were -14.2% (active) and 6.55% (active), respectively.
As to `C=C[C@@]1(C)CC(=O)[C@@H](C(C)(C)c2cn(C)c3ccc(Br)cc23)C[C@@H]1O[Si](C)(C)C(C)(C)C`, the growth in [1] was 98.3%; in assay [2], 83.9%; in assay [3], 101%; in [4] it was 111%; in assay [5], 101%; in [6], 83.6%. The growth in assay [7] is 94.4%; in assay [8], 102%; in assay [9], 97.4%; in assay [10] it was 104%; in [11] it was 95.4%; in [12], 104%. Moreover, the growth in assay [13] is 92.2%; in [14], 96.6%; in [15], 108%; in assay [16], 96.5%; in assay [17], 103%; in assay [18], 97.3%. In addition, the growth in assay [19] is 103%; in assay [20], 91.7%.
For `COc1ccc(C2C3=C(COC3=O)N(CCO)c3cc4c(cc32)OCO4)cc1OC` (stereo not given), the growth in [1] is 73.6%; in assay [2] it was 115%; in assay [3] it was 104%; in assay [4], 70.6%; in assay [5], 95.8%; in [6], 68.7%. Moreover, the growth was 66.2% in assay [7]; 90.7% in assay [8]; 84% in [9]; 83.6% in assay [10]; 100% in assay [11]; 52% in assay [12]. In addition, the growth in assay [13] is 104%; in assay [14] it was 101%; in assay [15], 81.4%; in assay [16], 91%; in assay [17], 62.6%; in assay [18], 91.9%. The values for the growth in assay [19] and in [20] were 90.6% and 68.6%, respectively.
With `COc1ccc(-c2cc(C(=O)N3N=C(c4ccc(N)cc4)CC3c3ccc(Cl)cc3)c3cc(OC)ccc3n2)cc1` (stereo not given), the growth was 67.6% in [1]; 89.1% in assay [2]; 90.9% in [3]; 66.6% in assay [4]; 105% in [5]; 59.2% in assay [6]. Also, the growth in assay [7] is 44.9%; in assay [8], 86.5%; in assay [9], 19.2%; in [10], 96.3%; in assay [11], 83.7%; in assay [12] it was 14.6%. For the same molecule, the growth is 62.1% in assay [13]; 85% in [14]; 78.9% in assay [15]; 68.4% in assay [16]; 66.7% in [17]; 15.4% in assay [18]. The growth was 77.2% in [19] and 5.95% (active) in assay [20].
For the molecule `COC(=O)c1c(C)nc(C)c2c1C(=O)C=C(NCc1ccccc1)C2=O`, the growth in assay [1] is 72%; in assay [2], 93.9%; in [3], 92.5%; in assay [4], 91.2%; in assay [5], 67.1%; in [6] it was 117%. In addition, the growth is 78.8% in assay [7]; 103% in [8]; 84.7% in assay [9]; 78.5% in assay [10]; 95.8% in assay [11]; 69.1% in [12]. The growth in assay [13] is -1.94% (active); in assay [14] it was 70.3%; in assay [15], 94.5%; in assay [16] it was 78.8%; in assay [17], 87.2%; in assay [18], 96.9%. Besides, the growth in [19] is 104%; in assay [20] it was 66.9%.
As to `Cc1ccc2nc(-c3ccc(C(=O)N/N=C/c4ccc([N+](=O)[O-])cc4)cc3)[nH]c2c1`, the growth in assay [1] was 101%; in [2], 104%; in assay [3] it was 104%; in assay [4] it was 108%; in [5] it was 102%; in assay [6], 91.9%. The growth is 95.1% in [7]; 106% in assay [8]; 97.6% in [9]; 108% in assay [10]; 103% in assay [11]; 101% in assay [12]. Further, the growth in [13] is 92.2%; in [14], 97.3%; in assay [15], 104%; in assay [16] it was 101%; in [17] it was 111%; in assay [18] it was 97.5%. Moreover, the growth is 108% in assay [19] and 102% in [20].
Take `CC1=C2CC/C(C)=C/CC[C@]3(C)O[C@H]3CC/C(C)=C/[C@H]2OC1`: the growth was 97.3% in assay [1]; 109% in assay [2]; 101% in [3]; 107% in [4]; 107% in assay [5]; 94.6% in assay [6]. Moreover, the growth is 87% in assay [7]; 90.5% in assay [8]; 92% in [9]; 104% in assay [10]; 110% in [11]; 87.5% in assay [12]. Besides, the growth was 112% in assay [13]; 96.5% in assay [14]; 126% in [15]; 105% in assay [16]; 91% in [17]; 95.1% in [18]. Also, the values for the growth in assay [19] and in [20] were 98.3% and 103%, respectively.
